Data from PubChem BioAssay (NCATS).
Records with an inconclusive call do not appear. Active and inactive are the calls of the source. The call rests on the fitted dose curve; in most records, active means well fitted curve in the direction sought with a large enough effect; inconclusive means small, poorly fitted or top-dose-only effect, or another doubt; inactive means no such curve, though single readings can be large; an effect the other way counts as inactive or inconclusive.

How the values were obtained:
[1] = qHTS of pediatric cancer cell lines to identify multiple opportunities for drug repurposing: Primary screen for OHS-50 cells (AID 1347103); further: nearly all actives have a fitted effect of over 40% in size; further: potency means the concentration at half of the fitted maximal effect;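 on activity change, negative = cytotoxic: plate controls were DMSO neutral control for no effect and bortezomib positive control for full effect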
How it was run: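 Cells (500-1,000/well) rested 5 h, then received compounds for 48 h; metabolically active cells were measured by CellTiter-Glo luminescence. Final concentrations spanned up to 46 µM (MIPE, 11-point) or 0.59 nM-46 µM (NPC, 8-point) in primary screens, 11-point in follow-ups.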

[2] = qHTS of pediatric cancer cell lines to identify multiple opportunities for drug repurposing: Primary screen for RD cells (AID 1347104); further: nearly all actives have a fitted effect of over 55% in size; further: potency means the concentration at half of the fitted maximal effect;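 on activity change, negative = cytotoxic: plate controls were DMSO for no effect and bortezomib for full effect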
How it was run: (§1)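 Primary screen of approved and investigational compounds on cells in growth media at 37 degrees C, 5% CO2. MIPE set at 11-point and NPC set at 8-point dilutions; viability scored by ATP-based luminescence at 48 hours.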

[3] = qHTS of pediatric cancer cell lines to identify multiple opportunities for drug repurposing: Primary screen for MG 63 (6-TG R) cells (AID 1347105); further: on the % scale 0 is the no-effect control and ±100 the full control effect; nearly all actives have a fitted effect of over 50% in size
How it was run: as §1

[4] = qHTS of pediatric cancer cell lines to identify multiple opportunities for drug repurposing: Primary screen for control Hh wild type fibroblast cells (AID 1347106);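 further: series mostly up to about 46 µM; on the % scale 0 is the no-effect control and ±100 the full control effect; a drop in luminescence marks cytotoxicity and a rise apparent proliferation; nearly all actives have a fitted effect of over 55% in size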
How it was run: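 Cells (500-1,000/well) in growth media were settled 5 h at 37 degrees C, then given compounds for 48 h. Viability was read as CellTiter-Glo luminescence. Primary runs used MIPE at 11 points (0.78 nM-46 µM) and NPC at 8 points (0.59 nM-46 µM); follow-ups used 11 points.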

[5] = qHTS of pediatric cancer cell lines to identify multiple opportunities for drug repurposing: Primary screen for Rh30 cells (AID 1347107); further: series mostly up to about 46 µM; on the % scale 0 is the no-effect control and ±100 the full control effect; nearly all actives have a fitted effect of over 75% in size
How it was run: (§2)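 Viability after 48 h compound treatment at 37C, 500-1,000 cells/well, read as ATP luminescence with CellTiter-Glo. Primary screens used 11-point (MIPE, 0.78 nM-46 µM) or 8-point (NPC, 0.59 nM-46 µM) final concentrations; follow-up screens used 11-point dilutions.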

[6] = qHTS of pediatric cancer cell lines to identify multiple opportunities for drug repurposing: Primary screen for Rh41 cells (AID 1347108);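 further: series mostly up to about 46 µM; luminescence drop marks cytotoxic hits; nearly all actives have a fitted effect of over 70% in size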
How it was run: as §1

[7] = qHTS of pediatric cancer cell lines to identify multiple opportunities for drug repurposing: Confirmatory screen for NB1643 cells (AID 1347109);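 further: plate controls were DMSO for no effect and bortezomib for full effect; nearly all actives have a fitted effect of over 45% in size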
How it was run: as §2

[8] = qHTS of pediatric cancer cell lines to identify multiple opportunities for drug repurposing: Confirmatory screen for A673 cells (AID 1347110); further: potency means the concentration at half of the fitted maximal effect; nearly all actives have a fitted effect of over 65% in size
How it was run: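 A673 cells seeded at 500-1,000 cells/well, rested 5 h, then dosed; primary MIPE 11-point (0.78 nM to 46 µM), NPC (0.59 nM to 46 µM); confirmatory 11-point. CellTiter-Glo luminescence after 48 h.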

[9] = qHTS of pediatric cancer cell lines to identify multiple opportunities for drug repurposing: Confirmatory screen for SK-N-MC cells (AID 1347111); conditions: SK-N-MC cell viability;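 further: potency means the concentration at half of the fitted maximal effect; cells exposed to compound for 48 h before the readout; nearly all actives have a fitted effect of over 70% in size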
How it was run: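 SK-N-MC cells at 500-1,000 cells/well in growth media were pre-incubated 5 h, then exposed to compounds at 11-point dilutions for 48 h at 37 degrees C, 5% CO2. Viability was read as CellTiter-Glo luminescence.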

[10] = qHTS of pediatric cancer cell lines to identify multiple opportunities for drug repurposing: Confirmatory screen for BT-12 cells (AID 1347112); further: on the % scale 0 is the no-effect control and ±100 the full control effect; nearly all actives have a fitted effect of over 55% in size
How it was run: as §2

[11] = qHTS of pediatric cancer cell lines to identify multiple opportunities for drug repurposing: Confirmatory screen for LAN-5 cells (AID 1347113); further: nearly all actives have a fitted effect of over 65% in size
How it was run: as §2

[12] = qHTS of pediatric cancer cell lines to identify multiple opportunities for drug repurposing: Confirmatory screen for DAOY cells (AID 1347114); further: on the % scale 0 is the no-effect control and ±100 the full control effect; nearly all actives have a fitted effect of over 65% in size
How it was run: (§3)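 Viability measured as metabolically active cells via CellTiter-Glo luminescence following 48 hours of compound exposure, 11-point dilutions in confirmatory testing. 500-1,000 cells/well plated 5 hours before dosing; controls were DMSO and 2.3 µM bortezomib.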

[13] = qHTS of pediatric cancer cell lines to identify multiple opportunities for drug repurposing: Confirmatory screen for SJ-GBM2 cells (AID 1347116); further: nearly all actives have a fitted effect of over 60% in size; further: potency means the concentration at half of the fitted maximal effect;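 on activity change, negative = cytotoxic: plate controls were DMSO for no effect and bortezomib for full effect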
How it was run: as §3

[14] = qHTS of pediatric cancer cell lines to identify multiple opportunities for drug repurposing: Confirmatory screen for BT-37 cells (AID 1347117);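 further: plate controls were DMSO for no effect and bortezomib for full effect; nearly all actives have a fitted effect of over 55% in size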
How it was run: as §2

[15] = qHTS of pediatric cancer cell lines to identify multiple opportunities for drug repurposing: Confirmatory screen for TC32 cells (AID 1347118); conditions: TC32 Ewing sarcoma cells viability qHTS; further: potency means the concentration at half of the fitted maximal effect; nearly all actives have a fitted effect of over 65% in size
How it was run: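 Measured quantity: luminescence from CellTiter-Glo, reflecting metabolically active TC32 cells following 48 h of compound. Curves came straight from multi-point titrations, with 8 or 11 points in primary and 11 in confirmatory screening.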

[16] = qHTS of pediatric cancer cell lines to identify multiple opportunities for drug repurposing: Confirmatory screen for MG 63 (6-TG R) cells (AID 1347119)
How it was run: as §2

[17] = qHTS of pediatric cancer cell lines to identify multiple opportunities for drug repurposing: Confirmatory screen for U-2 OS cells (AID 1347122)
How it was run: as §2

[18] = qHTS of pediatric cancer cell lines to identify multiple opportunities for drug repurposing: Confirmatory screen for Rh41 cells (AID 1347123);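 further: 48 h compound exposure; plate controls were DMSO for no effect and bortezomib for full effect; nearly all actives have a fitted effect of over 60% in size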
How it was run: as §2

[19] = qHTS of pediatric cancer cell lines to identify multiple opportunities for drug repurposing: Confirmatory screen for NB-EBc1 cells (AID 1347115); further: on the % scale 0 is the no-effect control and ±100 the full control effect; nearly all actives have a fitted effect of over 45% in size
How it was run: as §2

[20] = qHTS of pediatric cancer cell lines to identify multiple opportunities for drug repurposing: Confirmatory screen for control Hh wild type fibroblast cells (AID 1347121);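 further: plate controls were DMSO for no effect and bortezomib for full effect; nearly all actives have a fitted effect of over 70% in size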
How it was run: as §2

NS(=O)(=O)c1cc2c(cc1Cl)NC(C1CC3C=CC1C3)NS2(=O)=O (centres undefined)
inactive: Potency [1] | Potency [2] | Potency [3] | outcome [4] | Potency [5] | Potency [6]

CN(C)C(=O)Oc1ccc[n+](C)c1
inactive: Potency [1] | Potency [2] | Potency [3] | outcome [4] | Potency [5] | Potency [6]

FC(F)(F)c1ccccc1-n1ccnc1
inactive: Potency [1] | Potency [2] | Potency [3] | outcome [4] | Potency [5] | Potency [6]

CCCN(CCC)C(=O)C(CCC(=O)O)NC(=O)c1ccccc1 (centres undefined)
inactive: Potency [1] | Potency [2] | Potency [3] | outcome [4] | Potency [5] | Potency [6]

CN(C)C(=O)Oc1cccc([N+](C)(C)C)c1
inactive: Potency [1] | Potency [2] | Potency [3] | outcome [4] | Potency [5] | Potency [6]

Nc1c2c(nc3ccccc13)CCCC2O (centres undefined)
inactive: Potency [1] | Potency [2] | Potency [3] | outcome [4] | Potency [5] | Potency [6]

Cc1cc(C)c(/C=C2\C(=O)Nc3ccccc32)[nH]1
active: Potency [1] 15.5 µM
inactive: Potency [2] | Potency [3] | outcome [4] | Potency [5] | Potency [6]

O=C(O)CN(CCN(CC(=O)O)CC(=O)O)CCN(CC(=O)O)CC(=O)O
inactive: Potency [1] | Potency [2] | Potency [3] | outcome [4] | Potency [5] | Potency [6]

CCN(CC)CC(=O)Nc1c(C)cccc1C
inactive: Potency [1] | Potency [2] | Potency [3] | outcome [4] | Potency [5] | Potency [6]

c1ccc2c(c1)CCCC2C1=NCCN1 (centres undefined)
inactive: Potency [1] | Potency [2] | Potency [3] | outcome [4] | Potency [5] | Potency [6]

COCCc1ccc(OCC(O)CNC(C)C)cc1 (centres undefined)
inactive: Potency [1] | Potency [2] | Potency [3] | outcome [4] | Potency [5] | Potency [6]

CC(C)[N+](C)(CCOC(=O)C1c2ccccc2Oc2ccccc21)C(C)C
inactive: Potency [1] | Potency [2] | Potency [3] | outcome [4] | Potency [5] | Potency [6]

CC(C)(C)NCC(O)c1cc(O)cc(O)c1 (centres undefined)
inactive: Potency [1] | Potency [2] | Potency [3] | outcome [4] | Potency [5] | Potency [6]

NC(Cc1ccc(Cl)cc1)C(=O)O (centres undefined)
inactive: activity change, negative = cytotoxic [1] 9.59% [at 0.73 µM] | activity change, negative = cytotoxic [2] 7.62% [at 0.597 µM] | activity change, negative = cytotoxic [3] 9.57% [at 0.597 µM] | activity change, negative = cytotoxic [4] 6.18% [at 0.597 µM] | activity change, negative = cytotoxic [5] 30.5% [at 0.597 µM] | activity change, negative = cytotoxic [6] 28% [at 0.597 µM]

c1cnc(N2CCN(Cc3ccc4c(c3)OCO4)CC2)nc1
inactive: Potency [1] | Potency [2] | Potency [3] | outcome [4] | Potency [5] | Potency [6]

CN/C(=C\[N+](=O)[O-])NCCSCc1ccc(CN(C)C)o1
inactive: Potency [1] | Potency [3] | outcome [4] | Potency [5] | Potency [7] | Potency [10] | Potency [11] | Potency [12] | Potency [13] | Potency [14] | Potency [16] | Potency [17] | Potency [18]
active: Potency [8] 5.22 µM | Potency [9] 11.7 µM | Potency [15] 10.4 µM

C[N+](C)(C)CCOC(=O)CCC(=O)OCC[N+](C)(C)C
inactive: Potency [1] | Potency [2] | Potency [3] | outcome [4] | Potency [5] | Potency [6]

CC(=O)OC(C)C[N+](C)(C)C (centres undefined)
inactive: Potency [1] | Potency [2] | outcome [4] | Potency [5] | Potency [6]

C=CCc1ccccc1OCC(O)CNC(C)C (centres undefined)
inactive: Potency [1] | Potency [2] | outcome [4] | Potency [5] | Potency [6]

COCCOC(=O)C1=C(C)NC(C)=C(C(=O)OC(C)C)C1c1cccc([N+](=O)[O-])c1 (centres undefined)
inactive: outcome [4]
active: Potency [1] 24.6 µM

CC1=NS(=O)(=O)c2cc(Cl)ccc2N1
inactive: Potency [1] | Potency [2] | Potency [3] | outcome [4] | Potency [5] | Potency [6]

NCCCNCCSP(=O)(O)O
inactive: activity change, negative = cytotoxic [1] 5.02% [at 11.5 µM] | activity change, negative = cytotoxic [2] 5.99% [at 9.22 µM] | activity change, negative = cytotoxic [3] -7.37% [at 9.22 µM] | activity change, negative = cytotoxic [4] 2.73% [at 9.22 µM] | activity change, negative = cytotoxic [5] 17.5% [at 9.22 µM] | activity change, negative = cytotoxic [6] 20.1% [at 9.22 µM] | activity change, negative = cytotoxic [10] 1.94% [at 9.58 µM] | activity change, negative = cytotoxic [19] 10.1% [at 9.58 µM] | activity change, negative = cytotoxic [14] 0.812% [at 9.58 µM] | activity change, negative = cytotoxicity [16] 6.09% [at 9.58 µM] | activity, negative = cytotoxic [20] 0.865% [at 9.58 µM]
active: Potency [13] 0.215 µM

OCCN1CCN(CC/C=C2/c3ccccc3Sc3ccc(C(F)(F)F)cc32)CC1
active: Potency [1] 24.6 µM | Potency [2] 26.6 µM
inactive: outcome [4] | Potency [5] | Potency [6]

CN(C)CCCN1c2ccccc2Sc2ccc(C(F)(F)F)cc21
active: Potency [1] 24.6 µM | Potency [9] 26.1 µM
inactive: Potency [3] | outcome [4] | Potency [5] | Potency [6]

CCCC(C(=O)OCCN(CC)CC)(c1ccccc1)c1ccccc1
inactive: outcome [4]
active: Potency [1] 30.9 µM | Potency [2] 29.9 µM

O=C1NCN(c2ccccc2)C12CCN(CCCC(c1ccc(F)cc1)c1ccc(F)cc1)CC2
active: Potency [1] 15.5 µM | Potency [2] 26.6 µM
inactive: outcome [4]

Cc1nc2sccn2c(=O)c1CCN1CCC(=C(c2ccc(F)cc2)c2ccc(F)cc2)CC1
inactive: Potency [3] | outcome [4] | Potency [5] | Potency [6]
active: Potency [1] 27.6 µM

NC(=O)c1cn(Cc2c(F)cccc2F)nn1
inactive: Potency [1] | Potency [2] | Potency [3] | outcome [4] | Potency [5] | Potency [6]

Nc1ncn([C@@H]2O[C@H](CO)[C@@H](O)[C@H]2O)c(=O)n1
active: Potency [1] 24.6 µM | Potency [2] 8.41 µM
inactive: Potency [3] | Potency [5]
